Compound activity as filed in PubChem.
Shown are actives, neighbours in structure and some others; about 2.8% of the full set was active somewhere.
SENP6 block – SENP6 protease inhibition; Q9GZR1; AID 2599; Recombinant SENP6 catalytic domain, aminoluciferin luminescence; 330,000 tested, 1.8% active; inhibition, % at 10 µM;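 active means inhibition above about 50% at the single tested dose, limit read from the data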;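 further: plate controls were DMSO wells with enzyme for no effect and DMSO wells lacking enzyme for full effect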
Target sequence (Q9GZR1 628-1112 limits assumed): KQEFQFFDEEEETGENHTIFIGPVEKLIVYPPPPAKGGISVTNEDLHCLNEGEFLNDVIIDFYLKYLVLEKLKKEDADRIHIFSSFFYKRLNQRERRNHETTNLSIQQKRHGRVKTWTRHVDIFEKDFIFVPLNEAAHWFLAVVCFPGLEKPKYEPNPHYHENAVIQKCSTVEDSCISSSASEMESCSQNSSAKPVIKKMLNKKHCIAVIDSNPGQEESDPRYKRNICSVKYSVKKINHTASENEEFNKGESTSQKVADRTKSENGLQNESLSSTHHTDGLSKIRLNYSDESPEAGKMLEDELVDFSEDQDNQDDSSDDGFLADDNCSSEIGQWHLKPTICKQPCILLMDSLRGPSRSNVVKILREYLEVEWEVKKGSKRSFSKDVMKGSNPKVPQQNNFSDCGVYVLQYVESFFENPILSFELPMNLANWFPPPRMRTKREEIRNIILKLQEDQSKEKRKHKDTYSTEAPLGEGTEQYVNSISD
SENP8 block-1 – blocks human SENP8 cleavage of Nedd8 substrate; Q96LD8; recombinant SENP8, Nedd8 substrate fluorescence; inhibition, % at 20 µM; 360,000 tested, 0.64% active; in the data active means inhibition mostly above about 40%, no sharp cut-off; inactive means mostly below about 27%
SENP7 block – SENP7 protease inhibition; Q9BQF6; recombinant SENP7, Z-RLRGG-aminoluciferin luminescence, 40 min; inhibition, % at 5 µM; 330,000 tested, 1.5% active; AID 434973;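 active means inhibition above about 50% at the single test dose, limit read from the data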;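 further: plate controls were DMSO with enzyme for no effect and no enzyme buffer wells for full effect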
HSP90 inh – blocks HSP90-mediated luciferase refolding in reticulocyte lysate; Rabbit reticulocyte lysate, luciferase refolding luminescence, 3 h; inhibition, % at 5.6 µM; 290,000 tested, 0.91% active; AID 1789;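 active means inhibition above the screen-wide mean plus 3 SD, computed separately per campaign, cut at about 16% in these data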;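 further: 0% = DMSO wells and 100% = 60 µM geldanamycin wells; inhibitors lower the luminescence because luciferase stays unfolded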
SENP8 block-2 – inhibitors of human SENP8 protease. Q96LD8. 330,000 tested, 1.2% active. inhibition, % at 10 µM. purified SENP8, Z-RLRGG-aminoluciferin cleavage, luminescence; in the data active means inhibition above about 50%
SENP8 conf – confirmation of human SENP8 protease inhibitors; shares compounds with SENP7 block; Recombinant SENP8, Z-RLRGG-aminoluciferin luminescence, 60 min; inhibition, % at 12.5 µM; 6,200 tested, 40% active; AID 488912;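 active means mean inhibition across replicates above about 50%, limit read from the data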
SENP6 conf – human SENP6 inhibition, confirmed. AID 488915. inhibition, % at 12.5 µM. 6,200 tested, 58% active. recombinant SENP6, Z-RLRGG-aminoluciferin luminescence. shares compounds with SENP7 block
SENP7 conf – confirmation of human SENP7 protease inhibitors. shares compounds with SENP7 block. recombinant SENP7, Z-RLRGG-aminoluciferin luminescence, 40 min. inhibition, % at 12.5 µM. 6,200 tested, 69% active. AID 488917
Casp3 SENP sel – selectivity test for SENP inhibitors: human caspase-3 inhibition; shares compounds with SENP7 block; purified caspase-3, Z-DEVD-aminoluciferin luminescence, 60 min; inhibition, % at 12.5 µM; 6,200 tested, 60% active;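 active means mean inhibition above about 50%, limit read from the data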;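 further: plate controls were enzyme with DMSO for no effect and wells without caspase-3 for full effect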
Luc interf – interferes with luciferase luminescence in SENP counter-screen. shares compounds with SENP7 block. Pre-incubated SENP8/Z-RLRGG-aminoluciferin, luciferase luminescence interference. inhibition, % at 12.5 µM. 6,200 tested, 39% active. AID 488919;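 active means mean inhibition above about 50% when retested at one dose, limit read from the data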;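 further: plate controls were DMSO wells with completed reaction for no effect and substrate without enzyme for full effect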
An asterisk follows results filed as active; i = inactive; x = no result given.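 How the source made its calls, unless noted: active means mean inhibition above about 50% in the one-dose retest (limit read from the data); inactive means the rest.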

SMILES	SENP6 block	SENP8 block-1	SENP7 block	HSP90 inh	SENP8 block-2	SENP8 conf	SENP6 conf	SENP7 conf	Casp3 SENP sel	Luc interf
COC(=O)c1ccccc1-c1ccc(/C=C2\C(=O)N(c3ccccc3)N=C2c2ccccc2)o1	53*	27	13	1	9	11	6	-4	0	0
Cc1ccc(C(=O)C[n+]2cccc(C(N)=O)c2)cc1	-24	23	-3	0	2	x	x	x	x	x
O=S(=O)(N/N=C/c1ccccc1F)c1ccccc1	9	11	4	5	9	x	x	x	x	x
CSCc1ccc(C(=O)Nc2ccc(C(N)=O)cc2)cc1	82*	3	86*	4	74*	-11	-3	14	55*	4
Cn1c2ccccc2c(=O)c2cc(C#Cc3cccc(N)c3)ccc21	25	i	32	x	20	x	x	x	x	x
CC(=O)Nc1ccc(N/C=C/C(=O)c2ccc(Cl)cc2)cc1	-10	-64	-1	4	1	x	x	x	x	x
Cc1ccccc1Nc1nc(N)c2ccccc2n1	3	-230	95*	18*	91*	94*	95*	102*	97*	95*
Cc1n[nH]c(=O)nc1N/N=C/c1ccc(O)c([N+](=O)[O-])c1	65*	55*	65*	-1	36	50*	39	82*	77*	8
CCOC(=O)C1CCN(Cc2ccc(O)c(OC)c2)CC1	96*	10	12	0	2	6	0	-2	-2	-1
Cc1c(O)ccc(C(=O)CN2CCN(c3ccc(F)cc3)CC2)c1O	7	-41	8	6	0	x	x	x	x	x
Cc1cc(C)n2c(C)nnc2c1	-8	18	-4	-3	-2	x	x	x	x	x
COc1ccc(NC(=O)n2ncc3cc(Cl)ccc32)cc1OC	60*	30	26	2	46	20	59*	36	34	21
CCc1ccc(CCC(=O)N2CCN(S(=O)(=O)c3sc(C(=O)O)c(C)c3C(=O)O)CC2)cc1	x	13	x	x	x	x	x	x	x	x
Cc1ccccc1N1Cc2ccccc2C1=O	x	10	x	x	x	x	x	x	x	x
COc1cccc(Nc2nc(-c3sc(NC(=O)CC(C)C)nc3C)cs2)c1	-13	-77	7	4	3	x	x	x	x	x
CCOC(=O)[C@]12CCC=C1N(Cc1ccc(Cl)cc1Cl)C(=O)[C@H](CC(=O)NCCC(C)C)C2	x	13	x	x	x	x	x	x	x	x
CC(=O)Nc1ccc(S(=O)(=O)N(C)CC(=O)OCC(=O)Nc2ccc3c(c2)OCO3)cc1	2	-17	-5	-5	-2	x	x	x	x	x
CCSc1nnc(NC(=O)c2cccc(OCc3c(C)noc3C)c2)s1	3	-90	-15	3	-11	x	x	x	x	x
N#C/C(=C\c1ccco1)c1nc2ccccc2s1	89*	-5	88*	6	87*	88*	91*	97*	84*	30
CCc1ccc(C2=NN(S(C)(=O)=O)C(c3cccs3)C2)cc1 (stereo not given)	96*	-51	92*	2	83*	90*	90*	99*	90*	86*
C/C(=N\Nc1ccccc1C(=O)O)c1ccncc1	72*	5	52*	-4	52*	65*	60*	88*	82*	68*
O=C1NC(=S)S/C1=C\c1ccc2ccccc2c1	90*	18	10	-5	88*	26	50*	38	24	21
C/C(=N/OC(=O)c1c(F)cccc1F)c1nccs1	83*	17	80*	2	46	74*	75*	97*	65*	82*
Cc1cccc(Nc2nc(-c3ccc(F)cc3)cs2)n1	96*	11	85*	4	84*	11	81*	97*	56*	12
Cc1ccc(N2CCN(C(=O)c3ccccc3)CC2)c(C)c1	-4	1	0	1	-1	x	x	x	x	x
